PubChem BioAssay (EPA / NIEHS)
The source made the active and inactive calls. Rule for the calls: active = hit-call score of the fitted dose curve at least 0.9, where 1 is the maximum; inactive = score below 0.9.

Experiments:
[1] = target: CCAAT/enhancer-binding protein beta (Homo sapiens) (UniProt P17676); test: ATG_C_EBP_CIS: Attagene CIS-FACTORIAL HepG2 Assay for human CCAAT/Enhancer Binding Protein (C/EBP) beta (AID 2282927); conditions: HepG2 Attagene cis-factorial transcription factor reporter; actives raise or lower the signal
How it was run: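 HepG2, transient MRTU transfection, 24 h treatment. RT-PCR plus CE fluorescence; DMSO negative control, bidirectional fit.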

[2] = ATG_CMV_CIS: Attagene CIS-FACTORIAL HepG2 Assay for human CMV (Internal Marker) (AID 2282928); conditions: HepG2 CMV promoter reporter, transcription factor profiling; actives raise or lower the signal;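 note: endpoint acts as a background internal control marker rather than a target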
How it was run: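 After transient transfection of HepG2 with reporter transcription units driven by cis-regulatory promoters, cells receive test chemical for 24 h. Labeled reporter amplicons, digested with HpaI, are sized and quantified by capillary electrophoresis against DMSO.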

[3] = ATG_AP_2_CIS: Attagene CIS-FACTORIAL HepG2 Assay for human Activator Protein 2 (AP-2) (AID 2282932); conditions: HepG2 AP-2 cis-reporter, Attagene transcription factor profiling; actives raise or lower the signal
How it was run: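 Multiplexed mRNA reporter assay in HepG2: cis-regulated units report endogenous factor activity after 24 h treatment. Fluorescence from capillary electrophoresis of RT-PCR products gives the signal, with DMSO as baseline.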

[4] = ATG_BRE_CIS: Attagene CIS-FACTORIAL HepG2 Assay for human Bone Morphogenetic Protein (BMP) Response Element (BRE) (AID 2282933); conditions: HepG2 BMP response element reporter, Attagene transcription factor profiling; actives raise or lower the signal
How it was run: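 A HepG2 multiplex reporter system measured inducible reporter mRNA 24 h post-dosing. Detection: RT-PCR, 6-FAM primer extension, HpaI digestion, capillary electrophoresis. Activity fitted bidirectionally relative to DMSO.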

[5] = target: Transcription factor E2F1 (Homo sapiens) (UniProt Q01094); test: ATG_E2F_CIS: Attagene CIS-FACTORIAL HepG2 Assay for human E2F Transcription Factor 1 (AID 2282935); conditions: HepG2 Attagene cis-reporter, E2F reporter RNA transcripts; actives raise or lower the signal
How it was run: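 Measures reporter transcript levels via RT-PCR with capillary electrophoresis detection in HepG2 cells harboring cis-regulated reporter units; 24 h post-dose; bidirectional curve fitting with DMSO as baseline.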

[6] = ATG_E_Box_CIS: Attagene CIS-FACTORIAL HepG2 Assay for human Enhancer Box (E-box) (AID 2282936); conditions: HepG2 E-box cis-reporter transcription, actives raise or lower the signal
How it was run: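 First, HepG2 cells receive multiple cis-regulated reporter constructs by transient transfection. Next, chemicals are applied for 24 h. Finally, reporter mRNA is quantified via RT-PCR and capillary electrophoresis, with DMSO as baseline.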

[7] = ATG_M_61_CIS: Attagene CIS-FACTORIAL HepG2 Assay for M61 Transcription Factor (Internal Marker) (AID 2282937); conditions: HepG2 Attagene CIS-FACTORIAL M61 internal marker reporter; actives raise or lower the signal
How it was run: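 Readout is reporter mRNA by RT-PCR, fluorescent primer extension and capillary electrophoresis, with gain or loss fitted relative to DMSO. Transfected HepG2 cells carrying endogenous-TF-driven cis reporters were exposed to chemicals for 24 hours.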

[8] = ATG_EGR_CIS: Attagene CIS-FACTORIAL HepG2 Assay for human Early Growth Response 1 (EGR1) (AID 2282938); conditions: HepG2 Attagene CIS-FACTORIAL EGR reporter mRNA; actives raise or lower the signal
How it was run: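 After 24 h compound exposure, RNA from reporter-transfected HepG2 cells was reverse-transcribed, PCR-amplified, fluorescently labelled and resolved by capillary electrophoresis. EGR1 reporter transcript changes, up or down, were fitted against DMSO, reflecting endogenous transcription-factor activity.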

[9] = ATG_M_19_CIS: Attagene CIS-FACTORIAL HepG2 Assay for M19 Transcription Factor (Internal Marker) (AID 2282939); conditions: HepG2 Attagene CIS-FACTORIAL M19 internal marker reporter; actives raise or lower the signal
How it was run: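 Chemical-treated HepG2 (24 h) with MRTU constructs; reporter transcripts detected by fluorescent RT-PCR fragment analysis on capillary electrophoresis. Internal background marker, DMSO as baseline.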

[10] = ATG_FoxO_CIS: Attagene CIS-FACTORIAL HepG2 Assay for human Forkhead box O (FoxO) (AID 2282943); conditions: HepG2 Attagene cis-reporter, FoxO element, mRNA; actives raise or lower the signal
How it was run: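 Transfected HepG2 reporter cells exposed to test chemical for 24 h; reporter RNA measured by reverse transcription, PCR and fluorescent capillary electrophoresis; curves fitted for increases and decreases against DMSO.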

[11] = ATG_GATA_CIS: Attagene CIS-FACTORIAL HepG2 Assay for human GATA Binding Protein (AID 2282944); conditions: HepG2 GATA cis-element reporter, Attagene multiplex mRNA; actives raise or lower the signal
How it was run: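 Transfected cis-reporter HepG2 cells were treated with chemicals for 24 hours. Total RNA was then converted to cDNA, amplified with reporter-specific primers and analysed by fluorescent capillary electrophoresis, using DMSO-treated wells as baseline.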

[12] = ATG_GLI_CIS: Attagene CIS-FACTORIAL HepG2 Assay for human Zinc Finger Protein GLI1 (AID 2282945); conditions: HepG2, Attagene cis-factorial reporter mRNA, GLI element; actives raise or lower the signal
How it was run: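 Transiently transfected HepG2 cells report endogenous transcription factor activity via cis-element-driven reporter units. After 24 h compound exposure, reporter mRNA was measured by RT-PCR with capillary electrophoresis; bidirectional fitting against DMSO baseline.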

[13] = ATG_ISRE_CIS: Attagene CIS-FACTORIAL HepG2 Assay for human Interferon Regulatory Factor 1 (IRF1) binding to an Interferon-Stimulated Response Element (ISRE) (AID 2282948); conditions: HepG2 ISRE cis-reporter (Attagene), mRNA transcription readout; actives raise or lower the signal
How it was run: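 Cell-based cis-reporter assay; HepG2; 24 h exposure; reporter mRNA by RT-PCR plus capillary electrophoresis fluorescence; activity in either direction scored relative to DMSO.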

[14] = ATG_M_32_CIS: Attagene CIS-FACTORIAL HepG2 Assay for M32 Transcription Factor (Internal Marker) (AID 2282949); conditions: HepG2 Attagene cis-factorial M32 reporter, mRNA; actives raise or lower the signal;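 note: background control marker of the multiplexed CIS panel rather than a real target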
How it was run: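 Following 24 h chemical exposure of HepG2 cells transiently expressing cis-promoter reporter constructs, reporter transcript levels were determined by RT-PCR with fluorescent labelling and capillary electrophoresis, then fitted bidirectionally against DMSO.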

[15] = ATG_M_06_CIS: Attagene CIS-FACTORIAL HepG2 Assay for M06 Transcription Factor (Internal Marker) (AID 2282950); conditions: HepG2 Attagene CIS-FACTORIAL M06 internal marker reporter; actives raise or lower the signal
How it was run: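 Cells (HepG2, transiently carrying cis-driven reporter units) receive chemical for 24 h before RNA isolation. Reporter cDNA is PCR-amplified, FAM-labelled by primer extension, HpaI-digested and sized on a capillary analyser.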

[16] = ATG_MRE_CIS: Attagene CIS-FACTORIAL HepG2 Assay for human Metal Responsive Element (MRE) (AID 2282954); conditions: HepG2 MRE cis-reporter transcription, Attagene multiplex; actives raise or lower the signal
How it was run: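 Fluorescent reporter fragments separated by capillary electrophoresis give mRNA induction for the MRE unit after 24 h treatment of transfected HepG2 cells. Endogenous transcription-factor activity is read; DMSO serves as negative control and baseline.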

[17] = ATG_PXRE_CIS: Attagene CIS-FACTORIAL HepG2 Assay for human Pregnane X Receptor Element (PXRE) (AID 2282957); conditions: HepG2 Attagene CIS-FACTORIAL PXRE reporter, mRNA; actives raise or lower the signal
How it was run: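 Cells: HepG2, transiently transfected reporter units under cis promoter control. Exposure: 24 h. Detection: reporter mRNA via RT-PCR/CE fluorescence; bidirectional fitting, DMSO-referenced.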

[18] = ATG_Sox_CIS: Attagene CIS-FACTORIAL HepG2 Assay for human SRY-box transcription factor (SOX) (AID 2282960); conditions: HepG2 Attagene cis-factorial SOX reporter, mRNA; actives raise or lower the signal
How it was run: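 Reporter transcripts, measured by RT-PCR and capillary electrophoresis of labelled fragments, report endogenous SOX transcription factor activity. Transiently transfected human HepG2 cells receive chemical for 24 h; changes in either direction are fitted relative to DMSO.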

[19] = target: Transcription factor Sp1 (Homo sapiens) (UniProt P08047); test: ATG_Sp1_CIS: Attagene CIS-FACTORIAL HepG2 Assay for human Specificity Protein 1 (Sp1) (AID 2282961); conditions: HepG2 Sp1 cis-reporter transcription, actives raise or lower the signal
How it was run: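 Read-out is reporter transcript level, measured by RT-PCR and fluorescent capillary electrophoresis after 24 h chemical treatment. System: transiently transfected HepG2 cells reporting endogenous transcription factor activity; gain or loss fitted against DMSO baseline.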

[20] = ATG_SREBP_CIS: Attagene CIS-FACTORIAL HepG2 Assay for human Sterol Regulatory Element Binding (SREBP) (AID 2282962); conditions: HepG2 Attagene cis-factorial SREBP reporter, mRNA; actives raise or lower the signal
How it was run: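 mRNA induction of transfected cis-promoter reporters in HepG2 cells, 24 h post-dose. Detection: RT-PCR with 6-FAM-labelled products, HpaI digest, capillary electrophoresis. DMSO served as negative control and baseline.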

Measured: AC50

Chain of CCAAT/enhancer-binding protein beta (Homo sapiens) (P17676 whole entry, looked up): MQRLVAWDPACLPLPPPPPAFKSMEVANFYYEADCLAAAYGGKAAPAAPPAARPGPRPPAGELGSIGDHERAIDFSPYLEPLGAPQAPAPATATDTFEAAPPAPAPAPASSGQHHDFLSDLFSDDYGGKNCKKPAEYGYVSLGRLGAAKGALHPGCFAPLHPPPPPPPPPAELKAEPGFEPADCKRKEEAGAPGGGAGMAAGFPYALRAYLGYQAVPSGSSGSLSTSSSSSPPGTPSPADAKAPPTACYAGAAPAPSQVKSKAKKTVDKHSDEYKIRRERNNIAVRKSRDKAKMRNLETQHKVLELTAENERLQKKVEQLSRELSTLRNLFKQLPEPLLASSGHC
Chain of Transcription factor E2F1 (Homo sapiens) (Q01094 whole entry, looked up): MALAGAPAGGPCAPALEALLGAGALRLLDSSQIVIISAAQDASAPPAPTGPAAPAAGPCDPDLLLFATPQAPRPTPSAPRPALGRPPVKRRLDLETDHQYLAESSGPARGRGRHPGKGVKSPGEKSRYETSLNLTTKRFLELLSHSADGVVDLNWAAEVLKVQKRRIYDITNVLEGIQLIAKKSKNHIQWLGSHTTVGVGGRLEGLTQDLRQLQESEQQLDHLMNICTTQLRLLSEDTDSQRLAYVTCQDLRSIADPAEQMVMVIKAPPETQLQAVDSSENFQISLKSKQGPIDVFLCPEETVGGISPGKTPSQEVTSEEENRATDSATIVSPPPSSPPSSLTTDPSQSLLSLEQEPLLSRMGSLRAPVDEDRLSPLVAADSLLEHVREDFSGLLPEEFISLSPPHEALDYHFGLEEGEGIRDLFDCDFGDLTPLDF
Chain of Transcription factor Sp1 (Homo sapiens) (P08047 whole entry, looked up): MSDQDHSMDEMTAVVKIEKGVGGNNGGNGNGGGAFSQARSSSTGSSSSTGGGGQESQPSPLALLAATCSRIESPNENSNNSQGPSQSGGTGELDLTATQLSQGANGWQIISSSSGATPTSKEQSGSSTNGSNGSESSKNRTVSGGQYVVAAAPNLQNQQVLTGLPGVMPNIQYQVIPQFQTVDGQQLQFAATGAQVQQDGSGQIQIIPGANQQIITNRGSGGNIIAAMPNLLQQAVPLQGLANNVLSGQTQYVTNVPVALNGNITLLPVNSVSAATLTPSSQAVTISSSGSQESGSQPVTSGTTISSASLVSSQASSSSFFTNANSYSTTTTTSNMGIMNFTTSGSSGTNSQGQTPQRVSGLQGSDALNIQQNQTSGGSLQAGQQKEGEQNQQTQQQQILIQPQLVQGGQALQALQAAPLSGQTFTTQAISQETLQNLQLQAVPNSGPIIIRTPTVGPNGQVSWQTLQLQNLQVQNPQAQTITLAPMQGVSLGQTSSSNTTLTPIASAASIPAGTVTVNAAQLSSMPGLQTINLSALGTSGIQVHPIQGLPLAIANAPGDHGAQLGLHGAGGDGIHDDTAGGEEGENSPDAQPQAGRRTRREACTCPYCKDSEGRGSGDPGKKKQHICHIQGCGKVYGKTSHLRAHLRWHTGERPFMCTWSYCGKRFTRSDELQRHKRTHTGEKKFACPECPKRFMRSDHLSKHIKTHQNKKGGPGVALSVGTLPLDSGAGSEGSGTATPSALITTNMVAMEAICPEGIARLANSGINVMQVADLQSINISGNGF

CN(C)CCCN1c2ccccc2CCc2ccc(Cl)cc21
active: [3] 7.1 µM | [17] 5.14 µM | [18] 11.1 µM | [20] 15.8 µM
inactive: all other assays above

CO[Si](CCCNCCN)(OC)OC
active: [17] 37.3 µM
inactive: all other assays above

CC=CC(=O)O
inactive: all assays above

O=C(CC(C(=O)OC1CCCCC1)S(=O)(=O)O)OC1CCCCC1 (stereo not given)
active: [17] 9.51 µM
inactive: all other assays above

CC/C=C\CC/C=C/C(OCC)OCC
active: [2] 150 µM | [13] 142 µM | [16] 136 µM | [17] 4.02 µM | [18] 147 µM
inactive: all other assays above

CCCCCCCCCCCCCC
inactive: all assays above

Cc1cc(-n2nc3ccc(Cl)cc3n2)c(O)c(C(C)(C)C)c1
active: [17] 2.86 µM
inactive: all other assays above
